From PubChem BioAssay (NCI) come the findings set out here.

This is part of a sample that, as a whole, favours compounds with a hit. Of some 83,000 tested, about 20% had one in any assay.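 The endpoint reported here, percent growth, reads 100 for growth as untreated, 0 for no net growth and -100 for all cells dead.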 A number with no mark means an inactive call. Calls of active or inactive are those of the source. How the source made its calls: active means growth percent below 10; inactive means the rest.

One experiment relates to MDA-MB-435 melanoma. The experiment can be described thus: NCI-60 one-dose screen, 48 h (100 = growth as untreated, 0 = no growth, -100 = all killed). The note with it: 10 µM unless noted.
Regarding `S=c1[nH]cccc1-c1nnc2n1Nc1nc3ccccc3cc1CS2`, the growth is 106%.
Consider `O=C(Nc1cccc(Cl)c1)c1cc(Cl)ccc1O`, for which the growth is 5.73% (active).
As for `CCc1c(Nc2ccc(C)cc2)[nH]c(N)nc1=S`, the growth is 104%.
Same read-out and setting: the figure for `CCN(CC)CCCC(C)Nc1cc(-c2cccc(OC(F)(F)F)c2)nc2ccc(N3CCCC3)cc12` (centres undefined) is -84.4% (active); for `COc1ccc(C(=O)/C=C/c2ccc(OCc3ccccc3)c(OC)c2)cc1OC` it is 61%.
The same measure, in the same setting: the figure for `CC[C@H](C)[C@@H]1NC(=O)[C@H](Cc2ccc(O)cc2)N(C)C(=O)[C@H](Cc2ccccc2)NC(=O)CN(C)C(=O)[C@@H]2CCCN2C(=O)[C@@H](Cc2ccccc2)N(C)C(=O)[C@H](CC(C)C)NC1=O` is -46.3% (active).
On the same count and under the same terms, the figure for `NC(=S)N/N=C/c1ccc(OC(=O)COc2cc(Cl)c(Cl)cc2Cl)cn1` is 71.7%.
On to `COc1ccccc1Nc1cc(O)c2c(=O)cc(-c3ccccc3)oc2c1`, for which the growth is -24.3% (active).
Still for that read-out and setting: with `O=CNc1cc(Cl)cc(Cl)c1` the figure was 107%; with `O=C(Nc1ccc(Cl)cc1)Nc1ccc(Cl)c(Cl)c1`, 7.4% (active); with `c1ccc(-c2nn(-c3ccccc3)[n+](-c3cccc4ccccc34)n2)cc1`, -50.3% (active).
In the case of `O=C1Nc2cc(-c3ccncc3)ccc2/C1=C/c1ccc[nH]1`, the growth is 100%.
`CC1=CC2(C)/C=C(C)/C=C\CC(O)/C=C3/C=CC(=C4C(=O)OC2(CC1C)C4=O)OC3` (centres undefined): the growth was -50.1% (active).
For the compound `COc1ccc(C(=O)/C=C/c2cn(Cc3ccc(Cl)cc3)c3ccccc23)cc1`, the growth was -20.5% (active).
Consider `CC(C)(C#N)N1CCN(c2ccccc2Cl)CC1`, for which the growth was 97.3%.
Consider `CN1CCN(c2cc(F)c(NC3=C(Cl)C(=O)c4ncccc4C3=O)c(F)c2)CC1`, for which the growth is -75.8% (active).
On to `Nc1c(Cl)cc([N+](=O)[O-])cc1Br`, for which the growth is 91.4%.
With `CC1(C)CN(c2cnc(C(=O)Nc3cc(F)cc4cccnc34)cn2)CCN1`, the growth was 85.9%.
For the compound `O=C(CNCCO)Nc1ccc2ncnc(Nc3ccc(OCc4cccc(F)c4)c(Cl)c3)c2c1`, the growth is 96.8%.
For the compound `COc1ccc(C(O)c2cc3c(N)c(C(=O)Nc4ccccc4)sc3nc2C)cc1` (centres undefined), the growth was -15.1% (active).
For the compound `Cc1cc(NC(=O)c2cnc(N3CCN(CCOCCOCCOCCOCCC(=O)N[C@H](C(=O)N4C[C@H](O)C[C@H]4C(=O)N[C@@H](C)c4ccc(-c5scnc5C)cc4)C(C)(C)C)CC3)cn2)c2ncccc2c1`, the growth was -68.3% (active).
For `NC(=O)CN1CCN(c2ccccc2Cl)CC1`, the growth was 103%.
As for `c1ccc(-c2nn(-c3ccccc3)[n+](-c3ccccc3-c3ccccc3)n2)cc1`, the growth is 6.4% (active).
Turning to `O=C(N/N=C/c1cccnc1)c1ccccc1Nc1cccc(C(F)(F)F)c1`, the growth was 26.2%.
On to `O=C(Nc1cccc(C2=NCCN2)c1)c1ccc(OCCCOc2ccc(C(=O)Nc3cccc(C4=NCCN4)c3)cc2)cc1`, for which the growth is -72% (active).
On to `O=S(=O)(NCCCNc1nccc(-c2c(-c3ccc(F)c(O)c3)nc3sccn23)n1)c1ccc(F)cc1`, for which the growth is -11.7% (active).
`CCc1c(Nc2ccc(C)cc2)nc(N)[nH]c1=O`: the growth was 106%.
On to `O=C(Nc1ccc2ncnc(Nc3ccc(Oc4cccc(F)c4)c(Cl)c3)c2c1)c1ccc(CN2CCOCC2)cc1`, for which the growth is 22%.
Same read-out and setting: with `Cc1ccc(Nc2cc(=S)nc(N)[nH]2)cc1C` the figure was 103%; with `COc1ccc(Nn2c(SCC(=O)Nc3nc(-c4ccc(Cl)cc4)cs3)nc(C)c2C)cc1`, 50.4%; with `CC(O)(CO)c1ccccc1` (centres undefined), 99.1%.

Another experiment deals with SW-620 colon. Described as above. Conditions: 10 µM unless noted.
For `S=c1[nH]cccc1-c1nnc2n1Nc1nc3ccccc3cc1CS2`, the growth was 99.4%.
Take `O=C(Nc1cccc(Cl)c1)c1cc(Cl)ccc1O`: the growth was 6.44% (active).
Still for that read-out and setting: the figure for `CCc1c(Nc2ccc(C)cc2)[nH]c(N)nc1=S` is 107%; for `CC(=O)N1N=C(c2cccc(Nc3ccncc3)c2)CC1c1ccccc1` (centres undefined) it is 93.6%.
On the same count and under the same terms, with `CCN(CC)CCCC(C)Nc1cc(-c2cccc(OC(F)(F)F)c2)nc2ccc(N3CCCC3)cc12` (centres undefined) the figure was -37.5% (active); with `COc1ccc(C(=O)/C=C/c2ccc(OCc3ccccc3)c(OC)c2)cc1OC`, 12.9%; with `CC[C@H](C)[C@@H]1NC(=O)[C@H](Cc2ccc(O)cc2)N(C)C(=O)[C@H](Cc2ccccc2)NC(=O)CN(C)C(=O)[C@@H]2CCCN2C(=O)[C@@H](Cc2ccccc2)N(C)C(=O)[C@H](CC(C)C)NC1=O`, 3.59% (active).
With `NC(=S)N/N=C/c1ccc(OC(=O)COc2cc(Cl)c(Cl)cc2Cl)cn1`, the growth is 59.6%.
On to `COc1ccccc1Nc1cc(O)c2c(=O)cc(-c3ccccc3)oc2c1`, for which the growth was 20.8%.
Same read-out and setting: the figure for `O=c1[nH]nc(-c2ccc(Cl)cc2)cc1Cc1cccc([N+](=O)[O-])c1` is 101%; for `COc1ccc(C(=O)c2cc3c(N)c(C(=O)Nc4ccc(Cl)cc4)sc3nc2C)cc1` it is 64.3%.
For the compound `O=CNc1cc(Cl)cc(Cl)c1`, the growth was 103%.
As to `O=C(Nc1ccc(Cl)cc1)Nc1ccc(Cl)c(Cl)c1`, the growth was 14.4%.
On the same count and under the same terms, with `Fc1ccc(C2CC(c3cccc(Nc4ccncc4)c3)=NN2c2ccc(Cl)cc2)cc1` (centres undefined) the figure was -74% (active); with `O=C1Nc2cc(-c3ccncc3)ccc2/C1=C/c1ccc[nH]1`, 105%.
Regarding `CC1=CC2(C)/C=C(C)/C=C\CC(O)/C=C3/C=CC(=C4C(=O)OC2(CC1C)C4=O)OC3` (centres undefined), the growth was -88.5% (active).
As to `COc1ccc(C(=O)/C=C/c2cn(Cc3ccc(Cl)cc3)c3ccccc23)cc1`, the growth was 28%.
Turning to `CN1CCN(c2cc(F)c(NC3=C(Cl)C(=O)c4ncccc4C3=O)c(F)c2)CC1`, the growth is -76.6% (active).
The same measure, in the same setting: the figure for `CC(=O)[C@@H]1CC[C@]2(C(=O)n3ccnc3)CC[C@]3(C)[C@H](CC[C@@H]4[C@@]5(C)Cc6c([nH]c7ccccc67)C(C)(C)[C@@H]5CC[C@]43C)[C@@H]12` is 90.8%; for `CC(C)CCSc1nc(NNC(N)=O)c(C#N)c(-c2ccccc2)n1` it is 112%.
For `CC1(C)CN(c2cnc(C(=O)Nc3cc(F)cc4cccnc34)cn2)CCN1`, the growth was 35.1%.
In the case of `O=C(CNCCO)Nc1ccc2ncnc(Nc3ccc(OCc4cccc(F)c4)c(Cl)c3)c2c1`, the growth is 106%.
As to `N#Cc1c(Nc2ccccc2)nn2cc(-c3nc4ccccc4s3)c(N)nc12`, the growth was 72.2%.
Consider `COc1ccc(C(O)c2cc3c(N)c(C(=O)Nc4ccccc4)sc3nc2C)cc1` (centres undefined), for which the growth was 19.3%.
Still for that read-out and setting: the figure for `Cc1cc(NC(=O)c2cnc(N3CCN(CCOCCOCCOCCOCCC(=O)N[C@H](C(=O)N4C[C@H](O)C[C@H]4C(=O)N[C@@H](C)c4ccc(-c5scnc5C)cc4)C(C)(C)C)CC3)cn2)c2ncccc2c1` is -39.9% (active); for `O=C(N/N=C/c1cccnc1)c1ccccc1Nc1cccc(C(F)(F)F)c1` it is 84.1%.
For the compound `O=C(Nc1cccc(C2=NCCN2)c1)c1ccc(OCCCOc2ccc(C(=O)Nc3cccc(C4=NCCN4)c3)cc2)cc1`, the growth is 14.8%.
As for `O=S(=O)(NCCCNc1nccc(-c2c(-c3ccc(F)c(O)c3)nc3sccn23)n1)c1ccc(F)cc1`, the growth is 11.8%.
As to `CCc1c(Nc2ccc(C)cc2)nc(N)[nH]c1=O`, the growth is 109%.
Still for that read-out and setting: the figure for `O=C(Nc1ccc2ncnc(Nc3ccc(Oc4cccc(F)c4)c(Cl)c3)c2c1)c1ccc(CN2CCOCC2)cc1` is 38.7%; for `Cc1ccc(Nc2cc(=S)nc(N)[nH]2)cc1C` it is 96.7%.
Still for that read-out and setting: with `COc1ccc(Nn2c(SCC(=O)Nc3nc(-c4ccc(Cl)cc4)cs3)nc(C)c2C)cc1` the figure was 75.2%.
Still for that read-out and setting: the figure for `CC(O)(CO)c1ccccc1` (centres undefined) is 103%.
